Screens (PubChem BioAssay)
Most compounds without a hit are left out; they make up all but 21% or so of the library.
Pf growth 48h: P. falciparum growth inhibition at 48 hours (one generation); Potency, µM (series often up to 28.7 µM), for the others: at the top dose activity change, negative = inhibition, usual class: inhibitors; 310,000 compounds, 5.9% hits; P. falciparum luciferase growth in erythrocytes, 48 h; further: potency means the concentration at half of the fitted maximal effect; on the % scale 0 is the no-effect control and ±100 the full control effect
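Erythrocytes infected with P. falciparum carrying an integrated firefly luciferase reporter (2% hematocrit, 0.1% parasitemia final) were exposed to compounds in RPMI 1640 with 0.5% Albumax at 37 C, 5% CO2. Growth inhibition was scored as reduced luminescence.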
Sm TGR inh: S. mansoni TGR enzyme inhibition | Q962Y6 | purified TGR, DTNB reduction, TNB absorbance 405 nm | Potency, µM (highest dose often 114 µM), inactives show at the highest dose activity change, negative = inhibition, most hits filed as inhibitors | 360,000 compounds, 3% hits | AID 485364; further: potency means the concentration at half of the fitted maximal effect; on the % scale 0 is the no-effect control and ±100 the full control effect; nearly all actives have a fitted effect of over 60% in size
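Kinetic colorimetric format: TGR-catalysed, NADPH-driven DTNB reduction monitored via TNB absorbance. Enzyme dispensed at 20 nM; compound exposure 15 min at room temperature before reaction start.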
NS1 inh: influenza NS1 inhibition | 270,000 compounds, 0.4% hits | AID 2326 | Potency, µM (top dose mostly 46.1 µM), without a hit: at the highest dose activity, positive = more growth; calls by dose curve; further: potency means the concentration at half of the fitted maximal effect; actives are rising curves; nearly all actives have a fitted effect of over 50% in size
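S. cerevisiae expressing influenza A NS1, grown in glucose, washed, then diluted 1:100 into pH 6.0 -URA galactose medium with 23 nl compound. Growth recovery read as OD600; NS1-free strain serves as control.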
Shiga toxin inh: blocks Shiga toxin action in Vero cells; Vero cells, Shiga toxin protein synthesis inhibition reporter; 290,000 compounds, 9.2% hits; inhibition, % at 38.7 µM; in the data active means inhibition mostly above about 28%, no sharp cut-off; inactive means mostly below about 43%; further: 0% is about no effect
Pf growth 96h: P. falciparum growth inhibition at 96 hour, primary screen for plastid delayed-death inhibitors; Potency, µM (highest dose often 28.7 µM), inactives show at the highest dose activity change, negative = inhibition, most hits filed as inhibitors; P. falciparum luciferase reporter growth, 96 h; 320,000 compounds, 6.9% hits; further: potency means the concentration at half of the fitted maximal effect; on the % scale 0 is the no-effect control and ±100 the full control effect
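Compounds incubated with erythrocytes infected by luciferase-expressing P. falciparum (2% hematocrit, 0.05% parasitemia final) for 96 hours, 37 C in 5% CO2. Growth inhibition scored as decreased luciferase luminescence.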
Cycloheximide cs: counter-screen hit for Shiga toxin inhibitors, cycloheximide | AID 2314 | max response, % | 300,000 compounds, 12% hits | cell reporter, cycloheximide protein synthesis inhibition counterscreen; in the data active means max response mostly above about 13%, no sharp cut-off; inactive means mostly below about 14%; further: read at 38.3 µM for the half of the compounds with a filed dose; 0% is about no effect
Starred values were filed as active, the others as inactive; ? = inconclusive; · = no result given; [ ] = dose if it differs, or a comment. Unless noted, the call rests on the fitted dose curve; in most records, active means well fitted curve in the direction sought with a large enough effect; inconclusive means small, poorly fitted or top-dose-only effect, or another doubt; inactive means no such curve, though single readings can be large; an effect the other way counts as inactive or inconclusive.

SMILES	Pf growth 48h	Sm TGR inh	NS1 inh	Shiga toxin inh	Pf growth 96h	Cycloheximide cs
O=C(NCc1ccc(F)cc1)C1CCN(S(=O)(=O)c2ccc(Cl)cc2)CC1	3.7µM*	4%	-8%	-5	-23%	1
O=C(O)c1ccc(N/N=C/c2ccc3nccnc3c2)cc1	-103%	7%	-35%	-23	-42%	-6
NC(=O)CNC(=O)[C@@H]1CC2(CC(c3ccc(Cl)cc3)=NO2)CN1C(=O)c1ccc(Br)cc1 (stereo partly drawn)	-13%	-20%	11%	11	?	4
CCOc1ccccc1NC(=O)n1ncc2cc(Cl)ccc21	·	-15%	·	·	·	·
Cc1cc(NC(=O)CSc2nnc(-c3ccccc3)n2Cc2ccco2)no1	?	-24%	7%	24	?	10
Fc1ccccc1N1CCN(Cc2nc(-c3ccccc3)no2)CC1	-7%	-2%	-11%	38	·	-2
COc1cc(OC)c(C(=O)Nc2ccc(S(=O)(=O)N3CCCCC3)cc2)cc1OC	?	-10%	·	·	15µM*	·
C=CCCC(=O)NC1CC(C)(C)Cc2c1cnn2-c1cccc(F)c1 (stereo not drawn)	?	4%	19%	7	?	3
CC(C)CC(NC(=O)c1ccco1)C(=O)Nc1ccc2c(c1)OCCO2 (stereo not drawn)	·	-5%	-8%	84*	?	72*
Cc1cc(Nc2ccccc2)n(C(=O)c2ccc(Cl)cc2)n1	-15%	-1%	-30%	72*	?	35*
COc1ccc(CNC(=O)C2CCN(S(=O)(=O)c3c(C)noc3/C=C/c3cccs3)CC2)cc1	·	8%	·	·	·	·
CCC(C)Sc1cc(C(F)(F)F)c(C(=O)Nc2ccc(Cl)cc2)cn1 (stereo not drawn)	?	10%	3%	3	?	8
NC(=O)C1CCN(c2nc(-c3ccccc3)nc3ccccc23)CC1	?	6%	-2%	-10	?	-1
CC(=O)c1cccc(Nc2ncnc3ccc(Br)cc23)c1	5.9µM*	0%	-34%	7	-12%	8
CCCCNC(=O)CCC1N=C2c3ccccc3N=C(SCC(=O)NCCc3ccc(OC)c(OC)c3)N2C1=O (stereo not drawn)	·	6%	·	·	·	·
O=C(Nc1nc2c(F)cccc2s1)C1CC1	56%	-2%	-26%	54*	59%	36*
O=C(CSc1c2c(nc3ccccc13)CCCC2)NCc1ccco1	?	?	·	-9	-11%	-5
Cc1cc(Nc2ccccc2C(=O)O)nc2nc3ccccc3c(=O)n12	?	13%	-2%	-14	25%	-1
Cc1snnc1C(=O)NC(=S)Nc1ccccc1	88%	8.9µM*	-8%	4	6%	-2
Cc1cc(=O)[nH]c(SCC(=O)N2CCN(C(c3ccccc3)c3ccccc3)CC2)n1	13µM*	-17%	-46%	15	-8%	-3
COc1ccc(OC)c(C(c2nnnn2CCc2ccccc2)N2CCN(c3ccccc3)CC2)c1 (stereo not drawn)	9.3µM*	-1%	-1%	1	·	-2
COCCCNC(=O)COc1ccc(Cl)c(C)c1	35%	-1%	-11%	32	11%	18*
Cc1cc(-c2ccc(Cl)s2)n[nH]1	53%	5%	15%	82*	75%	29*
Cc1cc(C)nc(N/C(=N\S(=O)(=O)Cc2ccccc2)Nc2ccc(F)c(Cl)c2)n1	-8%	0%	3%	-14	9.3µM*	1
O=C(Nc1ccc(Cl)cc1)Nc1ccccc1C(=O)O	130%	4%[57.1 µM]	-5%	35	-20%	23*
SMILES	Pf growth 48h	Sm TGR inh	NS1 inh	Shiga toxin inh	Pf growth 96h	Cycloheximide cs
Cc1cc(C)nc(NS(=O)(=O)c2ccc(N/C=C\C(=O)c3ccc(Cl)cc3)cc2)n1	6%	-1%	?	53	?	19
COc1cccc(NC(=S)NCCc2ccccn2)c1	26%	-9%	7%	39*	-21%	27*
COc1c(N2CCN(C(=S)Nc3ccccc3)C(C)C2)c(F)cc2c(=O)c(C(=O)O)cn(C3CC3)c12 (stereo not drawn)	?	-14%	8%	30	-17%	3
COc1ccccc1NC(=O)Cn1c(=O)n(Cc2nc(C)no2)c(=O)c2cc3c(cc21)OCO3	·	0%	·	·	·	·
Cc1ccccc1N(C(=O)CS(=O)CC(=O)Nc1ccc(F)cc1)C(C)C(=O)NC(C)(C)C (stereo not drawn)	-11%	-6%	-5%	-8	1%	-2
Cc1cc2c(s1)c1cnn(Cc3ccc(F)cc3)c(=O)c1n2C	·	·	·	4	·	10
COC(=O)c1ccc2c(=O)[nH]c(CN3c4ccccc4CC3C)nc2c1 (stereo not drawn)	?	7.1µM*	?	-7	3.3µM*	-2
CCC(C)(C)n1nnnc1C(c1ccc(C)cc1)N1CCC(C)CC1 (stereo not drawn)	10µM*	0%	-26%	16	145%	8
O=C(Cn1c2[n+](c3ccccc31)CC(O)CS2)c1ccccc1 (stereo not drawn)	2.1µM*	11%	1%	-8	64%	7
COc1ccccc1NS(=O)(=O)c1cccc(C(=O)N2CCN(C(=O)c3ccco3)CC2)c1	?	-21%	·	·	?	·
COc1ccc(Nc2nc(N)nc(CSC(=S)N3CCCCC3C)n2)cc1 (stereo not drawn)	-27%	5%	12%	65*	?	28*
CSCCC(=O)N1CCCC(CO)(CCCc2ccccc2)C1 (stereo not drawn)	-23%	-4%	13%	8	0%	12
COC(=O)c1cc2oc3ccccc3c2n1Cc1cccc(C)c1	·	14%	·	·	·	·
COc1cc(/C=C/C(=O)NCCc2ccc(S(N)(=O)=O)cc2)ccc1OCC#N	?	-8%	3%	2	12µM*	1
O=C(C[N+]1(CC#Cc2ccccc2)CCCCC1)c1ccccc1	9.3µM*	-27%	·	13	?	3
Cc1ccsc1/C=N/NC(=O)c1ccco1	25%	-4%	2%	46*	32%	24*
O=C(NC1CCCC1)C(c1ccccn1)N(C(=O)c1csnn1)c1ccccc1Cl (stereo not drawn)	-6%	-9%	4%	-8	?	-7
O=C(Nc1ccccc1C(=O)N/N=C/c1ccccc1)c1ccco1	58%	-10%	-9%	87*	16%	27*
Cc1ccc(NC(=O)Nc2cccc3ccccc23)cc1	37%	2%	3%	-10	7%	9
COc1ccccc1/C=C/C1(C(=O)NC2CCCC2)CC(=O)N1c1ccc(F)cc1 (stereo not drawn)	10µM*	-30%	-7%	14	32%	2
